Laboratory results from the supplement of paper PMC7411054.
Where a name gives a salt, the structure may show the parent alone.

Experiments:
Assay in all cases: phenotypically active (imaging signature differs from DMSO and reproducible) at any of 0.3-9 uM (binary (1 = active, 0 = inactive)); higher = active
Details in all cases: treatment time: 24 h
[1] = tested on: A549-ACTB-RAB5A
Procedure, shortened: (§1)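 After 24 h at 0.3, 1, 3 or 9 µM, with four wells per treatment, fifteen gene-edited A549, HepG2 and WPMY1 reporter lines carrying BFP, GFP and RFP/FusionRed were imaged live. Each well's live-cell features were expressed relative to solvent control wells. Deviation required ≥3 of 4 wells past the 95th percentile of control Euclidean distances, and reproducibility a median replicate Pearson correlation over the 95th percentile of non-replicates. Phenotypic activity rested on both.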

[2] = tested on: A549-CANX-COX4
Procedure, shortened: as §1

[3] = tested on: A549-GM130-SQSTM1
Procedure, shortened: as §1

[4] = tested on: A549-TP53BP1-CLTA
Procedure, shortened: as §1

[5] = tested on: A549-TUBA1B-RELA
Procedure, shortened: as §1

[6] = tested on: HepG2-ACTB-RAB5A
Procedure, shortened: as §1

[7] = tested on: HepG2-CANX-COX4
Procedure, shortened: as §1

[8] = tested on: HepG2-GM130-SQSTM1
Procedure, shortened: as §1

[9] = tested on: HepG2-TP53BP1-CLTA
Procedure, shortened: as §1

[10] = tested on: HepG2-TUBA1B-RELA
Procedure, shortened: as §1

[11] = tested on: WPMY1-ACTB-RAB5A
Procedure, shortened: as §1

[12] = tested on: WPMY1-CANX-COX4
Procedure, shortened: as §1

[13] = tested on: WPMY1-GM130-SQSTM1
Procedure, shortened: as §1

[14] = tested on: WPMY1-TP53BP1-CLTA
Procedure, shortened: as §1

[15] = tested on: WPMY1-TUBA1B-RELA
Procedure, shortened: as §1

Measured: phenotypically active

C[C@@H]1CN([C@H]2CC[C@](C#N)(c3ccc(F)cc3)CC2)CC[C@]1(C(=O)O)c1ccccc1 [levocabastine]
inactive: [1] 0 | [2] 0 | [3] 0 | [4] 0 | [5] 0 | [6] 0 | [7] 0 | [8] 0 | [9] 0 | [10] 0 | [11] 0 | [12] 0 | [13] 0 | [14] 0 | [15] 0

C[C@]12Cc3cn[nH]c3C[C@@H]1CC[C@@H]1[C@@H]2CC[C@@]2(C)[C@H]1CC[C@]2(C)O [stanozolol]
inactive: [1] 0 | [2] 0 | [3] 0 | [4] 0 | [5] 0 | [6] 0 | [7] 0 | [8] 0 | [9] 0 | [10] 0 | [11] 0 | [12] 0 | [13] 0 | [14] 0 | [15] 0

N[C@H]1C[C@@H]1c1ccccc1 [tranylcypromine]
inactive: [1] 0 | [2] 0 | [3] 0 | [4] 0 | [5] 0 | [6] 0 | [7] 0 | [8] 0 | [9] 0 | [10] 0 | [11] 0 | [12] 0 | [13] 0 | [14] 0 | [15] 0

Oc1ccc2c3c1O[C@H]1[C@@H](O)CC[C@@]4(O)[C@@H](C2)N(CC2CCC2)CC[C@]314 [nalbuphine]
inactive: [1] 0 | [2] 0 | [3] 0 | [4] 0 | [5] 0 | [6] 0 | [7] 0 | [8] 0 | [9] 0 | [10] 0 | [11] 0 | [12] 0 | [13] 0 | [14] 0 | [15] 0

CN1CCc2cc3c(cc2[C@H]1[C@@H]1OC(=O)c2c1ccc1c2OCO1)OCO3 [bicuculine]
inactive: [1] 0 | [2] 0 | [3] 0 | [4] 0 | [5] 0 | [6] 0 | [7] 0 | [8] 0 | [9] 0 | [10] 0 | [11] 0 | [12] 0 | [13] 0 | [14] 0 | [15] 0

COc1cc(C(=O)O[C@H]2C[C@H]3CC[C@@H](C2)N3C)ccc1O [Fillalbin]
inactive: [1] 0 | [2] 0 | [3] 0 | [4] 0 | [5] 0 | [6] 0 | [7] 0 | [8] 0 | [9] 0 | [10] 0 | [11] 0 | [12] 0 | [13] 0 | [14] 0 | [15] 0

C/C(O)=C(/C#N)C(=O)Nc1cc(Br)ccc1Br
inactive: [1] 0 | [2] 0 | [3] 0 | [4] 0 | [5] 0 | [6] 0 | [7] 0 | [8] 0 | [9] 0 | [10] 0 | [11] 0 | [12] 0 | [13] 0 | [14] 0 | [15] 0

CN1[C@@H]2C[C@@H](OC(=O)[C@H](CO)c3ccccc3)C[C@H]1[C@@H]1O[C@@H]12 [Scopolamine hydrobromide]
inactive: [1] 0 | [2] 0 | [3] 0 | [4] 0 | [5] 0 | [6] 0 | [7] 0 | [8] 0 | [9] 0 | [10] 0 | [11] 0 | [12] 0 | [13] 0 | [14] 0 | [15] 0

NC(=O)CS(=O)C(c1ccccc1)c1ccccc1 (stereo not given) [modafinil]
inactive: [1] 0 | [2] 0 | [3] 0 | [4] 0 | [5] 0 | [6] 0 | [7] 0 | [8] 0 | [9] 0 | [10] 0 | [11] 0 | [12] 0 | [13] 0 | [14] 0 | [15] 0

CC[N+](CC)(CCCNC1=CC(=O)C(NCCC[N+](CC)(CC)Cc2ccccc2)=CC1=O)Cc1ccccc1 [Benzoquinonium dibromide]
inactive: [1] 0 | [2] 0 | [3] 0 | [4] 0 | [5] 0 | [6] 0 | [7] 0 | [8] 0 | [9] 0 | [10] 0 | [11] 0 | [12] 0 | [13] 0 | [14] 0 | [15] 0

N#CC(O[C@@H]1O[C@H](CO[C@@H]2O[C@H](CO)[C@@H](O)[C@H](O)[C@H]2O)[C@@H](O)[C@H](O)[C@H]1O)c1ccccc1 (stereo not given in full) [Amygdalin]
inactive: [1] 0 | [2] 0 | [3] 0 | [4] 0 | [5] 0 | [6] 0 | [7] 0 | [8] 0 | [9] 0 | [10] 0 | [11] 0 | [12] 0 | [13] 0 | [14] 0 | [15] 0

O=C1CCC[C@@H]2[C@H]3CCCN4CCC[C@@H](CN12)[C@@H]34 [Matrine]
inactive: [1] 0 | [2] 0 | [3] 0 | [4] 0 | [5] 0 | [6] 0 | [7] 0 | [8] 0 | [9] 0 | [10] 0 | [11] 0 | [12] 0 | [13] 0 | [14] 0 | [15] 0

Cc1nnc2n1-c1ccc(Cl)cc1C(c1ccccc1)=NC2 [alprazolam]
inactive: [1] 0 | [2] 0 | [3] 0 | [4] 0 | [5] 0 | [6] 0 | [7] 0 | [8] 0 | [9] 0 | [10] 0 | [11] 0 | [12] 0 | [13] 0 | [14] 0 | [15] 0

CCOc1cc(C=O)ccc1O [Ethylvanilline]
inactive: [1] 0 | [2] 0 | [3] 0 | [4] 0 | [5] 0 | [6] 0 | [7] 0 | [8] 0 | [9] 0 | [10] 0 | [11] 0 | [12] 0 | [13] 0 | [14] 0 | [15] 0

COc1c2c(cc3c1OCO3)CC[N+](C)=C2 [Cotarnine chloride]
inactive: [1] 0 | [2] 0 | [3] 0 | [4] 0 | [5] 0 | [6] 0 | [7] 0 | [8] 0 | [9] 0 | [10] 0 | [11] 0 | [12] 0 | [13] 0 | [14] 0 | [15] 0

COc1ccc(C(=O)OC2C[C@H]3CC[C@H](C2)N3C)cc1OC (stereo not given in full) [Convolamine hydrochloride]
inactive: [1] 0 | [2] 0 | [3] 0 | [4] 0 | [5] 0 | [6] 0 | [7] 0 | [8] 0 | [9] 0 | [10] 0 | [11] 0 | [12] 0 | [13] 0 | [14] 0 | [15] 0

CN1C2CCC1CC(O)C2 (stereo not given) [Tropine]
inactive: [1] 0 | [2] 0 | [3] 0 | [4] 0 | [5] 0 | [6] 0 | [7] 0 | [8] 0 | [9] 0 | [10] 0 | [11] 0 | [12] 0 | [13] 0 | [14] 0 | [15] 0

CC(C)[N+](C)(CCC(C(N)=O)(c1ccccc1)c1ccccc1)C(C)C [isopropamide-iodide]
inactive: [1] 0 | [2] 0 | [3] 0 | [4] 0 | [5] 0 | [6] 0 | [7] 0 | [8] 0 | [9] 0 | [10] 0 | [11] 0 | [12] 0 | [13] 0 | [14] 0 | [15] 0

CC[C@H]1C[N@@]2CC[C@H]1C[C@H]2[C@@H](O)c1ccnc2ccc(O)cc12 [Hydrocupreine]
inactive: [1] 0 | [2] 0 | [3] 0 | [4] 0 | [5] 0 | [6] 0 | [7] 0 | [8] 0 | [9] 0 | [10] 0 | [11] 0 | [12] 0 | [13] 0 | [14] 0 | [15] 0

O=c1ccc2ccc3occc3c2o1 [Angelicin]
inactive: [1] 0 | [2] 0 | [3] 0 | [4] 0 | [5] 0 | [6] 0 | [7] 0 | [8] 0 | [9] 0 | [10] 0 | [11] 0 | [12] 0 | [13] 0 | [14] 0 | [15] 0

C=C[C@]12CN(C)[C@@H]3[C@H]4CO[C@H](C[C@H]41)[C@]1(C(=O)Nc4ccccc41)[C@@H]32 [Gelsemine]
inactive: [1] 0 | [2] 0 | [3] 0 | [4] 0 | [5] 0 | [6] 0 | [7] 0 | [8] 0 | [9] 0 | [10] 0 | [11] 0 | [12] 0 | [13] 0 | [14] 0 | [15] 0

CCCN1CCC[C@@H]2Cc3n[nH]cc3C[C@H]21 [(-)-Quinpirole hydrochloride]
inactive: [1] 0 | [2] 0 | [3] 0 | [4] 0 | [5] 0 | [6] 0 | [7] 0 | [8] 0 | [9] 0 | [10] 0 | [11] 0 | [12] 0 | [13] 0 | [14] 0 | [15] 0

Nc1ccncc1 [dalfampridine]
inactive: [1] 0 | [2] 0 | [3] 0 | [4] 0 | [5] 0 | [6] 0 | [7] 0 | [8] 0 | [9] 0 | [10] 0 | [11] 0 | [12] 0 | [13] 0 | [14] 0 | [15] 0
